Source: PubChem BioAssay (National Center for Advancing Translational Sciences (NCATS))
ELG1 genotox: genotoxicity induction in ELG1-luciferase HEK293T cells | HEK293T ELG1-luciferase reporter, luminescence, 16 h | Potency, µM (top dose mostly 46 µM), inactives show top-dose activity change, positive = activation, actives largely listed as activators | 330,000 compounds, 1.3% hits | AID 504466; further: % of control where 0% means no effect; nearly all actives have a fitted effect of over 60% in size
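HEK293T cells expressing luciferase-tagged ELG1 were treated with compound or DMSO for 16 hr at 37°C. Luciferase activity was then read after 30 min with ONE-Glo at room temperature; rising signal flags genetic stress.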
FLuc modulator: inhibits or activates purified firefly luciferase, miR-21 counter-screen | purified FLuc, Km substrates, luminescence inhibition | P08659 | Potency, µM (highest dose often 57.5 µM), for the others: top-dose activity change, negative = inhibition, most hits filed as inhibitors | 360,000 compounds, 6.9% hits;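 further: plate controls were vehicle for no effect and reference inhibitor for full effect; nearly all actives have a fitted effect of over 55% in size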
Target sequence (P08659 whole entry, looked up): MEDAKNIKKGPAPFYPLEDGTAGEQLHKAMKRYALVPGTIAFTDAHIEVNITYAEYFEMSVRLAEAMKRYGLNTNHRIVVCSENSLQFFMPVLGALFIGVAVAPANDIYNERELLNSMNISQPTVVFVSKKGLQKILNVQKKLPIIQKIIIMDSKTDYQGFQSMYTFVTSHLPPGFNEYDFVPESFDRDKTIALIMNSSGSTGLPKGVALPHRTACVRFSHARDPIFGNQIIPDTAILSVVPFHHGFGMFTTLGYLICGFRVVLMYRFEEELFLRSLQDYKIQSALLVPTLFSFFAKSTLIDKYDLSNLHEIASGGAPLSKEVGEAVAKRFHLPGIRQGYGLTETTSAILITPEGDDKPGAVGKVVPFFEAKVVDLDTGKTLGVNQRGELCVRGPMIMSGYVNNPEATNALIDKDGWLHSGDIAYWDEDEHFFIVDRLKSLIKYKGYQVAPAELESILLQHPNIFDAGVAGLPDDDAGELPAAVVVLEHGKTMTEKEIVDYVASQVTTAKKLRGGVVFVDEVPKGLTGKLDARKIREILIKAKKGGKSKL
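Purified P. pyralis luciferase (10nM final) with 10uM D-luciferin and 10uM ATP (Km levels) in 50mM Tris acetate pH 7.5, 10mM Mg acetate, 0.01% Tween-20, 0.05% BSA; qHTS 6-point titration, ~60 µM downward; luminescence read.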
SMN2 splice up: enhancers of SMN2 splice variant expression | HEK293 SMN2-luciferase splicing reporter, luminescence, 30-36 h | Potency, µM (highest dose often 46.1 µM), for the others: top-dose activity change, positive = activation, usual class: activators | 210,000 compounds, 2.8% hits | AID 1458; further: % of control where 0% means no effect; nearly all actives have a fitted effect of over 55% in size
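qHTS luciferase splicing reporter: luminescence rises when SMN2 exon 7 is included in transfected HEK293 cells. Compound exposure lasted 30-36 h at 37C, with 4.5 mM final sodium butyrate as control, followed by a ONE-Glo read.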
ELG1 DNA repair: ELG1-dependent DNA repair inhibition | 330,000 compounds, 2.3% hits | HEK293T ELG1-luciferase reporter, luminescence, 16 h; DNA damage induced by 5-fluorouridine | Potency, µM (highest dose often 46.1 µM), without a hit: at the highest dose activity change, negative = inhibition, most hits filed as inhibitors; further: on the % scale 0 is the no-effect control and ±100 the full control effect; nearly all actives have a fitted effect of over 55% in size
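Cells (2,000 per well) received 5-fluorouridine plus test compound or DMSO and were incubated 16 hr at 37 °C, 5% CO2. Luciferase activity was read by luminescence 30 min after ONE-Glo addition; signal suppression marked inhibition of damage-induced ELG1 function.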
Rab9 prom act: activates the Rab9 promoter | Huh7 Rab9 promoter-luciferase reporter, luminescence, 24 h | Potency, µM (highest dose often 9.22 µM), for the others: at the highest dose activation, negative = inhibition, usual class: activators | 320,000 compounds, 2.8% hits | AID 485297; further: % of control where 0% means no effect; nearly all actives have a fitted effect of over 60% in size
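Huh7 cells stably carrying a Rab9 promoter-luciferase reporter, 1500 cells per well in OP-MEM I with 10% FBS, treated with compound 24 hours at 37C. Luciferase activity read by luminescence after 10 minutes with Amplite reagent.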
NPC1 prom act: activates the NPC1 promoter | 320,000 compounds, 2.4% hits | Huh7 NPC1 promoter luciferase reporter, 24 h | Potency, µM (titrated, usually from 9.22 µM), without a hit: top-dose activation, most hits filed as activators; further: % of control where 0% means no effect; nearly all actives have a fitted effect of over 60% in size
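NPC1 promoter–luciferase Huh7 cells; 24 h compound; luminescence.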
Active calls of the source: *. Most compounds without a hit are left out; they make up all but 9.2% or so of the library. The call rests on the fitted dose curve; in most records, active means well fitted curve in the direction sought with a large enough effect; inconclusive means small, poorly fitted or top-dose-only effect, or another doubt; inactive means no such curve, though single readings can be large; an effect the other way counts as inactive or inconclusive. Potency means the concentration at half of the fitted maximal effect.

Results for COCCNc1nc(NCc2cccc(Cl)c2)c2cnn(C)c2n1 ?
FLuc modulator: -4%

What do the screens show for `Cc1ccc(C(=O)Nc2cccc(C(=O)NC3CCCC3)c2)cc1`?
ELG1 genotox: -7%; FLuc modulator: 12µM*; ELG1 DNA repair: -5%; Rab9 prom act: inconclusive; NPC1 prom act: inconclusive

Results for NC(=O)c1sc2nc(N3CCOCC3)c3c(c2c1N)CCCC3 ?
ELG1 genotox: -2%; FLuc modulator: 8%; SMN2 splice up: -1%; ELG1 DNA repair: inconclusive; Rab9 prom act: -2%; NPC1 prom act: -4%

What do the screens show for `Cc1ccc(NC(=O)c2ccc([N+](=O)[O-])cc2)cc1S(=O)(=O)N(C)C`?
ELG1 genotox: 0%; FLuc modulator: inconclusive; SMN2 splice up: 1%; ELG1 DNA repair: 18µM*; Rab9 prom act: inconclusive; NPC1 prom act: inconclusive

How did O=C(NCCC1=CCCCC1)c1cc2ccccc2oc1=O do in these assays?
ELG1 genotox: inconclusive; FLuc modulator: 4.8µM*; ELG1 DNA repair: inconclusive; Rab9 prom act: 3%; NPC1 prom act: -1%

Results for CCn1ccc(C(=O)N2CCOCC2)n1 ?
ELG1 genotox: -2%; FLuc modulator: 1%; SMN2 splice up: 4%; ELG1 DNA repair: 4%; Rab9 prom act: 1%; NPC1 prom act: -3%

What do the screens show for `Cc1ccc(S(=O)(=O)N2CCOCC2)cc1NC(=O)COC(=O)CNC(=O)c1ccc(C(C)(C)C)cc1`?
ELG1 genotox: -2%; FLuc modulator: 0.95µM*; SMN2 splice up: inconclusive; ELG1 DNA repair: inconclusive; Rab9 prom act: -2%; NPC1 prom act: -2%

What do the screens show for `CCOc1ccc(Nc2ncnc3c2nc2n3CCCC2)cc1`?
FLuc modulator: 15µM*

How did COc1ccc(C(=O)Oc2ccc3c(c2)OCO3)cc1OC do in these assays?
ELG1 genotox: 11%; FLuc modulator: 24µM*; SMN2 splice up: 4%; ELG1 DNA repair: inconclusive; Rab9 prom act: 3%; NPC1 prom act: 3%

How did O=C(COC(=O)c1ccccc1)NC12CC3CC(CC(C3)C1)C2 do in these assays?
ELG1 genotox: -1%; FLuc modulator: 6.7µM*; ELG1 DNA repair: 24%; Rab9 prom act: 0%; NPC1 prom act: -2%

How did COc1ccccc1OCCCOc1ccc(C)cc1Br do in these assays?
ELG1 genotox: 18µM*; FLuc modulator: 4.8µM*; SMN2 splice up: inconclusive; ELG1 DNA repair: inconclusive; Rab9 prom act: inconclusive; NPC1 prom act: inconclusive

Results for O=C(O)c1cccc(NC(=O)c2ccc3c(c2)C(=O)N(c2cccc([N+](=O)[O-])c2)C3=O)c1 ?
ELG1 genotox: 0%; FLuc modulator: 3.8µM*; ELG1 DNA repair: 0%; Rab9 prom act: -1%; NPC1 prom act: 2%

How did Cc1onc2c(=O)n(-c3ccccc3)nc(-c3ccccc3)c12 do in these assays?
ELG1 genotox: 0%; FLuc modulator: 0%; ELG1 DNA repair: -3%; Rab9 prom act: -6%; NPC1 prom act: -1%

Results for O=C(NCc1nc2ccccc2[nH]1)C1CCCCC1 ?
ELG1 genotox: 3%; FLuc modulator: 4%; SMN2 splice up: 2%; ELG1 DNA repair: 6%; Rab9 prom act: -3%; NPC1 prom act: 3%

Results for CS(=O)(=O)Nc1ccc(C(=O)Nc2ccc3ccccc3c2)cc1 ?
ELG1 genotox: inconclusive; FLuc modulator: 2.4µM*; ELG1 DNA repair: inconclusive; Rab9 prom act: 0.63µM*; NPC1 prom act: inconclusive

Results for Fc1ccc(-c2nnc(NC3=NCCCCC3)o2)cc1 ?
ELG1 genotox: inconclusive; FLuc modulator: 0.6µM*; SMN2 splice up: -21%; ELG1 DNA repair: inconclusive; Rab9 prom act: 0.089µM*; NPC1 prom act: inconclusive

What do the screens show for `CCN(C(=O)COC(=O)c1ccccc1OCc1ccc(Cl)cc1)C1CCS(=O)(=O)C1` (stereo unspecified)?
ELG1 genotox: 1%; ELG1 DNA repair: inconclusive

How did CN1CCN(C(=O)C(=O)Nc2c3c(nn2-c2ccc(F)cc2)CSC3)CC1 do in these assays?
FLuc modulator: 5%

How did CCCOc1ccc(C(=O)CCC(=O)NNC(=O)Cn2nc(C)cc2C)cc1 do in these assays?
ELG1 genotox: -4%; FLuc modulator: -5%; ELG1 DNA repair: 23%; Rab9 prom act: 2%; NPC1 prom act: -3%

Results for COC(=O)[C@@]1(Cc2ccccc2)[C@H]2c3cc(C(=O)N(C)C)n(Cc4c(CO)[nH]cc(C)c4=O)c3C[C@H]2CN1C(=O)c1ccccc1 ?
SMN2 splice up: 0%

How did Brc1ccccc1-n1nnc(-c2ccnc3ccccc23)n1 do in these assays?
ELG1 genotox: 0%; FLuc modulator: 17µM*; ELG1 DNA repair: -13%; Rab9 prom act: 19%; NPC1 prom act: 2%

Results for CCOC(=O)c1cc(-c2ccc(C)cc2)n(CC(=O)NC2CCCCCC2)c1C ?
FLuc modulator: 2%; SMN2 splice up: -1%

Results for CC(=O)Nc1ccc(-c2nc3ccccc3c(=O)o2)cc1 ?
ELG1 genotox: -1%; FLuc modulator: 2.7µM*; ELG1 DNA repair: inconclusive; Rab9 prom act: 6%; NPC1 prom act: 0%

How did COc1cccc(C(=O)NNC(=O)c2cccnc2)c1 do in these assays?
ELG1 genotox: -1%; FLuc modulator: 4%; ELG1 DNA repair: 0%; Rab9 prom act: 0%; NPC1 prom act: -3%

What do the screens show for `O=C(CCCN1C(=O)S/C(=C\C=C\c2ccccc2)C1=O)Nc1ccc(C(=O)O)cc1`?
ELG1 genotox: 22%; FLuc modulator: 21µM*; ELG1 DNA repair: inconclusive; Rab9 prom act: inconclusive; NPC1 prom act: inconclusive

Results for Clc1nc(-c2cccnc2)nc2scc(-c3ccccc3)c12 ?
ELG1 genotox: inconclusive; FLuc modulator: 12µM*; SMN2 splice up: 15%; ELG1 DNA repair: inconclusive; Rab9 prom act: 28%; NPC1 prom act: inconclusive

How did CCN(c1ccccc1)S(=O)(=O)c1cccc(C(=O)NCc2ccccn2)c1 do in these assays?
ELG1 genotox: -1%; FLuc modulator: 4%; ELG1 DNA repair: 15%; Rab9 prom act: -2%; NPC1 prom act: 0%
